Test results taken from PubChem BioAssay (Tox21).
Records with an inconclusive call do not appear. Activity calls are given as the source filed them. Unless noted, the call rests on the fitted dose curve; in most records, active means well fitted curve in the direction sought with a large enough effect in the repeat runs; inconclusive means weak or mixed curves; inactive means no such curve, though single readings can be large; an effect the other way counts as inactive or inconclusive.

Legend:
[1] = qHTS assay to identify small molecule antagonists of the thyroid receptor (TR) signaling pathway - cell viability counter screen (AID 743064); further: nearly all actives have a fitted effect of over 50% in size
Outline: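 Plate GH3.TRE-Luc cells; incubate 4 h at 37 °C; add compound, then T3 to 1 nM final; incubate 23.5 h; add CellTiter-Fluor; incubate 30 min at 37 °C, 5% CO2; read fluorescence.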

[2] = qHTS assay to identify small molecule antagonists of the thyroid receptor (TR) signaling pathway (AID 743065); further: series mostly up to about 70 µM; nearly all actives have a fitted effect of over 55% in size
Outline: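 GH3.TRE-Luc rat pituitary cells carrying two TR response elements driving luciferase were plated for 4 h, given compound plus 1 nM T3 (final), and incubated 23.5 h at 37 C. ONE-Glo luminescence measured reporter inhibition; CellTiter-Fluor fluorescence tracked cytotoxicity.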

[3] = tested on: thyroid hormone receptor (rat, GH3 cells); assay: qHTS assay to identify small molecule agonists of the thyroid receptor (TR) signaling pathway (AID 743066; calls by dose curve)
[4] = molecular target: Estrogen receptor (Homo sapiens) (UniProt P03372); assay: qHTS assay to identify small molecule antagonists of the estrogen receptor alpha (ER-alpha) signaling pathway (AID 743069; active means well fitted curve in the direction sought with a large enough effect in the signal ratio in the repeat runs, not every such curve was filed as active; the % refers to the signal ratio)
Chain of Estrogen receptor (Homo sapiens) (P03372 whole entry, looked up): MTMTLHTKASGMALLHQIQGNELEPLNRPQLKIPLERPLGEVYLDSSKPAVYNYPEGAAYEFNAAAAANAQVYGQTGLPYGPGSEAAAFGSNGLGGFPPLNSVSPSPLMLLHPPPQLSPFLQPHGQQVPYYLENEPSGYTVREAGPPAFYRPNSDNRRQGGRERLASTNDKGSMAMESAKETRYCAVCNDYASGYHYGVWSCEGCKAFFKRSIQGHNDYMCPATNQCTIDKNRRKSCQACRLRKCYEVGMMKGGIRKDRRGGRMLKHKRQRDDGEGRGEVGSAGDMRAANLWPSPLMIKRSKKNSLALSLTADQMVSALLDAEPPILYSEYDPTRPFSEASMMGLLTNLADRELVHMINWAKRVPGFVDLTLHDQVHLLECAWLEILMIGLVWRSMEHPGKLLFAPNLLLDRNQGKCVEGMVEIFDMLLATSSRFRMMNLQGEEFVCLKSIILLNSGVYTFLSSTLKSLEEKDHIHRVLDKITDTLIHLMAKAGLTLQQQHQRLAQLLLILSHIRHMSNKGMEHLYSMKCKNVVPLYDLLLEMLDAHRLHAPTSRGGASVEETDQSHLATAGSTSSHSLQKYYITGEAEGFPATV
Outline: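 A 17beta-estradiol challenge was applied right after compound transfer to ER-alpha-UAS-bla HEK293 cells previously kept in charcoal-stripped serum. Plates stood 18 hr at 37C and 5% CO2; fluorescence was read following 2 hr FRET substrate loading at room temperature.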

[5] = qHTS assay to identify small molecule antagonists of the estrogen receptor alpha (ER-alpha) signaling pathway - cell viability counter screen (AID 743074; calls by dose curve;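 further: HEK293 cells carrying ER-alpha-UAS-bla reporter stimulated with 17beta-estradiol; nearly all actives have a fitted effect of over 45% in size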)
[6] = molecular target: Estrogen receptor (Homo sapiens) (UniProt P03372); assay: qHTS assay to identify small molecule agonists of the estrogen receptor alpha (ER-alpha) signaling pathway (AID 743075; calls by dose curve;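 further: HEK293 GripTite cells with ER-alpha and UAS-driven beta-lactamase reporter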)
[7] = molecular target: Estrogen receptor (Homo sapiens) (UniProt P03372); assay: qHTS assay to identify small molecule agonists of the estrogen receptor alpha (ER-alpha) signaling pathway using the BG1 cell line (AID 743079); further: nearly all actives have a fitted effect of over 20% in size
[8] = qHTS assay to identify small molecule antagonists of the estrogen receptor alpha (ER-alpha) signaling pathway using the BG1 cell line (AID 743080; calls by dose curve;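 further: BG1 cells stimulated with 17beta-estradiol alongside compound; series mostly up to about 70 µM; nearly all actives have a fitted effect of over 25% in size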)
Outline: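 Endogenous full-length ER-alpha in BG1-Luc-4E2 cells drives a stably integrated 4×ERE luciferase gene; compounds were tested against 17beta-estradiol over 21.5 h, with luminescence and multiplexed viability fluorescence recorded.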

[9] = qHTS assay to identify small molecule antagonists of the estrogen receptor alpha (ER-alpha) signaling pathway using the BG1 cell line - cell viability counter screen (AID 743081);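 further: compound given together with 17beta-estradiol as the ER stimulus; series mostly up to about 70 µM; nearly all actives have a fitted effect of over 45% in size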
Aromatase (Homo sapiens) = Aromatase (Homo sapiens) (UniProt P11511); assay: qHTS assay to identify aromatase inhibitors (AID 743083); further: series mostly up to about 70 µM; nearly all actives have a fitted effect of over 55% in size
Chain of Aromatase (Homo sapiens) (P11511 whole entry, looked up): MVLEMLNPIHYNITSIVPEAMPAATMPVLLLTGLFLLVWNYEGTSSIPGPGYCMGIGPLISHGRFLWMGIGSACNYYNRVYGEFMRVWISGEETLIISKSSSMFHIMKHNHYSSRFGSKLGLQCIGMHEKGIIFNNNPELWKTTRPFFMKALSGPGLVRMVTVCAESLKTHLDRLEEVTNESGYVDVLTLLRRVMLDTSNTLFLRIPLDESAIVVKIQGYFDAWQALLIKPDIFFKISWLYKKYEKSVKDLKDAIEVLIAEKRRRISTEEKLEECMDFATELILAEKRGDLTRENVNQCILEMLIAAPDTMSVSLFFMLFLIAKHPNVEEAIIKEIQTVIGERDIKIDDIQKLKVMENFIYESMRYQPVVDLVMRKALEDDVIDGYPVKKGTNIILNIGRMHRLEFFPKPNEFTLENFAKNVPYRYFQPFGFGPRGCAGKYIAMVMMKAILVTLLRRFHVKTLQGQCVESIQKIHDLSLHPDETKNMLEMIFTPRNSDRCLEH

[10] = qHTS assay to identify aromatase inhibitors - cell viability counter screen (AID 743084);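 further: cells stimulated with testosterone during compound exposure; nearly all actives have a fitted effect of over 55% in size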
[11] = molecular target: Aryl hydrocarbon receptor (Homo sapiens) (UniProt P35869); assay: qHTS assay to identify small molecule that activate the aryl hydrocarbon receptor (AhR) signaling pathway (AID 743085);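 further: HG2L7.5c1 human HepG2 liver cells with stably integrated DRE-driven firefly reporter; series mostly up to about 70 µM; nearly all actives have a fitted effect of over 15% in size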
Chain of Aryl hydrocarbon receptor (Homo sapiens) (P35869 whole entry, looked up): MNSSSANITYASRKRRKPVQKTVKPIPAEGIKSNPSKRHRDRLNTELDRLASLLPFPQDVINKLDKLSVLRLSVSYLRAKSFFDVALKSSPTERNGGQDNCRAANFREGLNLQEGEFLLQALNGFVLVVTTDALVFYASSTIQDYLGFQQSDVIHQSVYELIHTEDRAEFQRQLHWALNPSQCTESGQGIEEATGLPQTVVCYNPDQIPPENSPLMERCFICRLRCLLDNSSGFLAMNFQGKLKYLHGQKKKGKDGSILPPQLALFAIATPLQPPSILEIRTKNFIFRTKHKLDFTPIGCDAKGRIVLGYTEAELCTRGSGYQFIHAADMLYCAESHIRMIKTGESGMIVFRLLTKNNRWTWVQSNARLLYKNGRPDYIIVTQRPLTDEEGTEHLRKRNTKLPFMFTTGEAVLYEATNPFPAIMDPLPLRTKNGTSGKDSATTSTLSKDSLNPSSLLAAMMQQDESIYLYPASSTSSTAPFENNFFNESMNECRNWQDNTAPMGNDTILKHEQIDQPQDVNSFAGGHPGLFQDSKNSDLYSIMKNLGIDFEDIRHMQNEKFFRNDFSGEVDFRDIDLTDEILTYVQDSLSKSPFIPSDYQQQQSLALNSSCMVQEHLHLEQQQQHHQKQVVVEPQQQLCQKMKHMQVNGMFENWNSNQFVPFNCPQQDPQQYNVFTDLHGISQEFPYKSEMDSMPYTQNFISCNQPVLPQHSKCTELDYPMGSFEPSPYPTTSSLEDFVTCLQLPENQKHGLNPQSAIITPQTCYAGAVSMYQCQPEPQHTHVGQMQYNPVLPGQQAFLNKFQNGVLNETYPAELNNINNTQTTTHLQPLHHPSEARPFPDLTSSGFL
Outline: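 Steps: seed HepG2-AhR-luc cells; allow 5 h at 37C; pin-transfer test compound or vehicle; incubate 24 h at 37C; add viability dye (30 min, 37C) and read fluorescence; add luciferase substrate (30 min, RT) and read luminescence.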

[12] = qHTS assay to identify small molecule that activate the aryl hydrocarbon receptor (AhR) signaling pathway - cell viability counter screen (AID 743086);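 further: HepG2 liver cells carrying the AhR DRE luciferase reporter; series mostly up to about 70 µM; nearly all actives have a fitted effect of over 45% in size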
Outline: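 HepG2-AhR-luc (HG2L7.5c1) cells, 4000/well, were preincubated 5 h at 37C, exposed to compound in qHTS format for 24 hr at 37C, then given CellTiter-Fluor for 30 min; viability was read as fluorescence in the reporter wells.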

[13] = qHTS assay to identify small molecule antagonists of the peroxisome proliferator-activated receptor gamma (PPARg) signaling pathway - cell viability counter screen (AID 743194); further: nearly all actives have a fitted effect of over 55% in size
Outline: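 PPARg-UAS-bla HEK293H cells were plated, rested 5 h at 37 C, then treated with compounds plus rosiglitazone (50 nM final) for 17 h at 37 C; viability was then read by CellTiter-Glo luminescence after 30 min at room temperature.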

[14] = qHTS assay for small molecule agonists of the antioxidant response element (ARE) signaling pathway (AID 743202; active means well fitted activation curve with a large enough effect in the signal ratio in the repeat runs, not every such curve was filed as active; the % refers to the signal ratio)
Outline: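 Following a 16 h, 37 C exposure of reporter HepG2 cells (ARE-driven beta-lactamase, 2,000 cells/well) to compounds, FRET substrate was applied for 2 h at room temperature and fluorescence intensity recorded.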

[15] = qHTS assay for small molecule agonists of the antioxidant response element (ARE) signaling pathway - cell viability counter screen (AID 743203; calls by dose curve; further: nearly all actives have a fitted effect of over 55% in size)
Outline: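 Parallel cytotoxicity read-out for the ARE-bla screen: HepG2 reporter cells, 16 hrs with compounds, then CellTiter-Glo luminescence.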

[16] = qHTS assay for small molecule activators of the heat shock response signaling pathway - cell viability counter screen (AID 743209); further: nearly all actives have a fitted effect of over 50% in size
Outline: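 To flag cytotoxic compounds, HSE-bla HeLa cells plated at 1500 cells/well were dosed for 5 h at 37 C, followed by the reporter FRET read and then CellTiter-Glo, with luminescence recorded 30 min after reagent addition.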

[17] = qHTS assay for small molecule activators of the heat shock response signaling pathway (AID 743210; active means well fitted activation curve with a large enough effect in the signal ratio in the repeat runs, with a control signal flat, not every such curve was filed as active; the % refers to the signal ratio; further: series mostly up to about 63 µM)
Outline: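 Heat shock element–beta-lactamase HeLa reporter cells; qHTS with compounds for 5 h at 37 C; detection by FRET substrate fluorescence after 2.5 h at RT.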

[18] = molecular target: Peroxisome proliferator-activated receptor gamma (Homo sapiens) (UniProt P37231); assay: qHTS assay to identify small molecule agonists of the peroxisome proliferator-activated receptor gamma (PPARg) signaling pathway (AID 743094; active means well fitted activation curve with a large enough effect in the signal ratio in the repeat runs, not every such curve was filed as active; the % refers to the signal ratio)
Chain of Peroxisome proliferator-activated receptor gamma (Homo sapiens) (P37231 whole entry, looked up): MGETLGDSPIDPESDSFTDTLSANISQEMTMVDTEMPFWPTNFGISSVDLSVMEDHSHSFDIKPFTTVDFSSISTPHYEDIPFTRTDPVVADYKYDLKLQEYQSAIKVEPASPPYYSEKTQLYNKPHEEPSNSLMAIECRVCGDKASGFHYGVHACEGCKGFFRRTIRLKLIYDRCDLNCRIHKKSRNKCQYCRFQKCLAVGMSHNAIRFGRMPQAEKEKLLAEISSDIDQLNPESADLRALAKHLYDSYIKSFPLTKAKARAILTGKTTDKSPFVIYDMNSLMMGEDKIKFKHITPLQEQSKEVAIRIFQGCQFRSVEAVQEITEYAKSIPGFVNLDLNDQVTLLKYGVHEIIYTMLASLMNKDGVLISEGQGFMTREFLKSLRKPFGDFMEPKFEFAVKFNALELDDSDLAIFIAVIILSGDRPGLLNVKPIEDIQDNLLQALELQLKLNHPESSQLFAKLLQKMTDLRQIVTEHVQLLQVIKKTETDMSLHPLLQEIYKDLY
Outline: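 Fluorescence-based beta-lactamase readout in HEK293H PPARg UAS-bla cells after 17 h compound exposure (37C) and 1 h B/G FRET substrate incubation at room temperature.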

[19] = molecular target: Peroxisome proliferator-activated receptor gamma (Homo sapiens) (UniProt P37231); assay: qHTS assay to identify small molecule antagonists of the peroxisome proliferator-activated receptor gamma (PPARg) signaling pathway (AID 743191; calls by dose curve; further: series mostly up to about 63 µM; nearly all actives have a fitted effect of over 30% in size)
Outline: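 GeneBLAzer PPARg UAS-bla HEK293H cells carrying a UAS-driven beta-lactamase reporter were plated at 3000 cells/well, preincubated 5 h at 37C, then given compound for 17 h at 37C; LiveBLAzer B/G FRET substrate was read after 1 h at room temperature.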

Measured: Potency

CC(C)(C)N
not listed: [18] | [19]
inactive: all other assays above

CCc1cnc(C(=O)O)c(C(=O)O)c1
not listed: [10]
inactive: all other assays above

CCCCCCCCCCCCN1CCOCC1
inactive: all assays above

CCCC(=O)OCc1ccccc1
not listed: [18]
inactive: all other assays above

CC(C)=CCCC(C)C=O (configuration not stated)
not listed: [13] | [14]
inactive: all other assays above

CC(C)NC(=O)c1ccccc1N
not listed: [14]
inactive: all other assays above

CCOC(OCC)OCC
not listed: [17]
inactive: all other assays above
